The list is not random: actives were taken first. Their share in the collection is about 5.3%.
FMDV antiviral: blocks foot and mouth disease virus; FMDV antiviral cell-based qHTS; Potency, µM (top dose mostly 57.9 µM), for the others: top-dose activity change, negative = inhibition, actives largely listed as inhibitors; actives 1.2% (n = 410,000); calls by dose curve; tested in HEK293T cells; also: read-out not given here; nearly all actives have a fitted effect of over 45% in size
HCV inhibitor: HCV inhibition; Huh7.5.1 HCVcc-Cre infection, luciferase reporter, 44 h; Potency, µM (doses to about 41.8 µM), for the others: at the top dose activity change, negative = inhibition, most hits filed as inhibitors; actives 3.4% (n = 340,000); active = well fitted inhibition curve with a large enough effect; inconclusive = small, poorly fitted or top-dose-only effect, or another doubt; inactive = no such curve, though single readings can be large or run the other way
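Infectious HCV cell culture screen: compound-treated cells (1,000/well, pre-plated 4 h) are infected with HCVcc-Cre at roughly 0.5 moi and grown 44 h. Infection is quantified by luciferase signal after 15 min substrate incubation at room temperature.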
Vaccinia Venus: vaccinia inhibition (Venus reporter) | actives 0.46% (n = 330,000) | AID 720580 | Vaccinia virus Venus reporter expression, fluorescence | Potency, µM (top dose mostly 36.5 µM), for the others: at the highest dose activity change, negative = inhibition, actives largely listed as inhibitors; calls by dose curve; tested in A549 cells; also: nearly all actives have a fitted effect of over 30% in size
VACV mCherry inh: vaccinia inhibition (mCherry reporter) | Vaccinia virus mCherry reporter infection, fluorescence | Potency, µM (highest dose often 36.5 µM), for inactives: at the highest dose activity change, negative = inhibition, most hits filed as inhibitors | actives 0.63% (n = 310,000); calls by dose curve; tested in A549 cells; also: nearly all actives have a fitted effect of over 35% in size
Marburg entry inh: Marburg virus entry inhibition; Marburg virus pseudotyped entry inhibition, cell reporter; Potency, µM (series often up to 37.8 µM), for inactives: top-dose activity change, negative = inhibition, usual class: inhibitors; actives 1.8% (n = 300,000); calls by dose curve; tested in HEK293 cells
LASV entry inh: inhibitors of Lassa virus binding or cell entry | actives 1.2% (n = 300,000) | Lassa virus pseudotype entry inhibition, cell reporter | Potency, µM (top dose mostly 37.9 µM), inactives show at the highest dose activity change, negative = inhibition, actives largely listed as inhibitors; calls by dose curve; tested in HEK293 cells; also: nearly all actives have a fitted effect of over 50% in size
* hit, by the source's call; i = inactive; ? = inconclusive; . = no result given; + = active, no number; ! = not confirmed by another sample; [ ] = another dose, or the depositor's remark. % is scaled to controls: 0 for no effect and ±100 for the full control effect; potency is read from the fitted curve at half-maximal effect.

SMILES	FMDV antiviral	HCV inhibitor	Vaccinia Venus	VACV mCherry inh	Marburg entry inh	LASV entry inh
COC(=O)[C@]1(C)N[C@H](CN(C)C(=O)Nc2ccc(Cl)cc2)[C@@H]2C(=O)N(Cc3ccccc3)C(=O)[C@@H]21	-22.7%	17.1%	-16.3%	-5.9%	.	.
COc1cc(NC(=O)c2ccc(F)cc2)ccc1NC(=O)c1cc2ccccc2o1	15.1%	?	.	.	.	.
COc1ccc2nc(NC(=O)C3CCN(S(=O)(=O)c4cccs4)CC3)sc2c1	14.1µM*	10µM*	?	?	?	14.6µM*
CC(=O)C1=C(c2ccc(Br)cc2)C(=O)c2ccccc2C1=O	3.16µM*	?	5.7%	-15.3%	5.17µM*	2.51µM*
CC(C)=CCCC(C)CN1CCC(N2CCC(C(=O)NC(C)C)CC2)CC1 (configuration not stated)	?	2.82µM*	.	.	.	.
CCN(CC)CCCN(C(=O)c1cccc(C)c1)c1nc(-c2ccc(OC)cc2)cs1	2.4%	4.1%	.	.	.	.
CCc1cc(=O)oc2cc(C)c(CN3CCC[C@@H](C)C3)c(O)c12	.	.	.	.	14.3%	.
O=c1cc(-c2ccccc2Cl)oc2cc(O)cc(O)c12	47.5%	-1.6%[8.37 µM]	-5.5%	-4.4%	?	?
COc1cccc(C(=O)Nc2nnc(SCC(=O)NC3CC3)s2)c1	41.3%	-9.1%	-5.0%	i	-26.5%	-22.3%
CCCn1c(NCc2ccccc2NS(=O)(=O)c2ccc(C)cc2)nc2ccccc21	15.2%	?	?	?	6.31µM*	?
Cc1c(CCOC(=O)C23CC4CC(CC(C)(C4)C2)C3)sc[n+]1Cc1ccccc1	15.8µM*	-1.6%	.	.	?	?
Cc1nc2c(=O)n(C)c(=O)nc-2n(C)n1	2.82µM*	0.562µM*	0.501µM*	?	0.891µM*	0.562µM*
O=CC(=O)c1ccc(Cl)cc1	.	.	-8.1%	-13.6%	.	.
COc1ccccc1-c1cc2c(c(OC)c1)OCCN(CCC(C)c1ccc(C)o1)C2 (configuration not stated)	-11.0%	.	3.3%	i	.	.
CC(=O)N1CCN(CC(=O)Nc2ccc(C)c(S(=O)(=O)N(C)C)c2)CC1	10.9%	26.6%	-18.5%	-12.6%	?	-2.2%
COc1ccc(C(C(=O)NC2CCCCC2)N(C(=O)CCl)c2cccc(Cl)c2)cc1 (configuration not stated)	25.1µM*	1.58µM*	?	?	?	3.55µM*
Cn1c(=O)c2c(nc(N/N=C/c3ccncc3)n2Cc2ccccc2)n(C)c1=O	?	-9.6%	-19.9%	-12.6%	-25.8%	-24.5%
Cc1ccc(OCC(=O)Nc2cccc(C(=O)OCc3cc(=O)n4nc(C)sc4n3)c2)cc1	12.6µM*	.	-4.6%[7.34 µM]	-6.5%[7.34 µM]	.	?
Nc1ccn([C@@H]2O[C@H](CO)[C@@H](O)C2O)c(=O)n1 (some centres not stated)	-23.5%	?	-26.8%	0.447µM*	?	?
Cn1ncc2c(N3CCN(c4ccccc4F)CC3)ncnc21	?	?	-12.4%	-23.1%	?	-5.4%[46.1 µM]
Cc1cnc(C)c(-c2ccc(F)c3c2OC(CNC(=O)Cc2c(F)cccc2F)C3)n1 (configuration not stated)	-16.4%	.	-1.3%	-13.6%	.	.
COc1ccccc1CC(=O)Nc1ccc([N+](=O)[O-])cc1O	?	?	-26.4%	?	?	6.31µM*
O=C(O)CCCOc1ccc(Cl)cc1Cl	-24.8%	-13.3%	?	+!	.	.
O=C(NCCc1cccs1)c1ccc(Cl)c(Cl)c1	0.0%	-18.9%	?	?	?	23.1%
Cc1ccc(NC(=O)CSc2nc3ccccc3c(=O)n2CCCN2CCCCC2)cc1C	-19.2%	14.1µM*	.	.	?	20.6µM*
SMILES	FMDV antiviral	HCV inhibitor	Vaccinia Venus	VACV mCherry inh	Marburg entry inh	LASV entry inh
Oc1ccc2ccccc2c1CN1CCCCC1	7.0%	-9.6%	-1.4%	?	-4.6%[46.1 µM]	6.7%[46.1 µM]
Cc1ccc(Cl)cc1NC(=S)N(CCCN1CCN(C)CC1)Cc1cccs1	-8.0%	6.31µM*	-18.0%	-23.3%	?	.
COc1ccc(CNC(=O)Cn2c(-c3ccccc3)cc(C(C)=O)c2C)cc1OC	5.4%	.	-0.7%	-2.0%	0.5%[46.1 µM]	.
CN(C)CC/C=C1\c2cc(Cl)ccc2Sc2cc(F)c(F)cc21	?	11.2µM*	.	.	.	.
CN(C)CCC1(c2ccccc2)CCN(C)C1=O (configuration not stated)	-15.0%	.	-14.7%	i	.	.
Cc1ccc(NC(=O)COc2ccccc2C(N)=O)cc1S(=O)(=O)N1CCCCCC1	25.1µM*	5.01µM*	.	.	.	.
C/C(=N\Nc1ccc(S(N)(=O)=O)cc1[N+](=O)[O-])c1ccc2c(c1)OCO2	35.5µM*	?	?	-13.0%	?	-1.4%
COC(=O)C1(C(=O)OC)C/C=C\Cc2ccccc2[C@@H]1C[N+](=O)[O-]	.	.	.	.	3.3%[14.2 µM]	.
COc1ccc(C2CC(=O)N(Cc3ccc(F)cc3)c3ccccc3S2)cc1OC (configuration not stated)	39.8µM*	.	-17.1%	-22.7%	-0.4%[46.1 µM]	.
COc1ccc(NC(=O)CSCc2cc(=O)n3cc(C)sc3n2)cc1	-12.7%	17.6%	.	.	.	.
CC1(c2cccc(Br)c2)NC(=O)N(CC(=O)N2CCc3ccccc32)C1=O (configuration not stated)	-22.2%	10µM*	-23.9%	-23.4%	?	-19.3%
COc1cc(NC(=O)C(Cc2ccccc2)NS(=O)(=O)c2cccc3nsnc23)cc(OC)c1 (configuration not stated)	1.5%	.	-6.6%	2.6%	?	?
NS(=O)(=O)c1ccc(N2N=C(c3ccccc3)CC2c2ccccc2Cl)cc1 (configuration not stated)	-25.1%	31.6µM*	?	?	.	.
COc1ccc(C2CC(C(F)(F)F)n3nc(C(=O)NCc4c(C)nn(C)c4C)c(Cl)c3N2)cc1 (configuration not stated)	.	?	?	?	10.3µM*	-38.1%
O=C(NCc1ccco1)c1ccc(C(=O)NCc2ccco2)cc1	0.0%	18.0%	-4.6%	i	-8.3%	1.2%
CCc1ccc(-c2cc(C(=O)Nn3cnnc3)c3ccccc3n2)cc1	11.2µM*	10.7%	-5.5%	-14.0%	1.03µM*	1.3µM*
CCCC(=O)Nc1ccc(Oc2ccc(NC(=O)CCC)cc2)cc1	-5.4%	12.9%	.	.	1.8%	2.0%
COc1ccc2nc(NC(=O)c3cccc(-c4cc5ccccc5oc4=O)c3)sc2c1	-16.8%	11.2µM*	12.6µM*	?	?	?
CNS(=O)(=O)c1cccc(C(=O)OCC(=O)c2cc(C)n(CC3CCCO3)c2C)c1 (configuration not stated)	12.3%	?	-15.6%	6.7%	?	12.6µM*
O=C(Cc1ccc(OCc2ccccc2)cc1)NO	.	.	-6.4%	30.9%	.	.
CCc1nn2c(=O)cc(COC(=O)c3cccc(NC(=O)COc4ccccc4F)c3)nc2s1	25.2%	.	-19.9%	-20.3%	.	?
COc1ccc(C(=O)N2CCC[C@@]3(CCN(c4ncccn4)C3)C2)cc1	-9.1%	.	.	.	.	.
COc1ccc(C(=O)Nc2nnc(SCC(=O)NCc3ccco3)s2)cc1OC	-12.0%	.	-11.5%	-14.3%	8.7%	?

High-throughput results (PubChem)
